# Compound activity deposited in PubChem BioAssay by National Center for Advancing Translational Sciences (NCATS).
# Sm TGR block: qHTS Assay for the Inhibitors of Schistosoma Mansoni Peroxiredoxins. AID 485364, 2010. Potency, µM (titrated, usually from 114 µM), for the others: at the highest dose activity change, negative = inhibition, hits mostly inhibitors. actives 3% (n = 360,000). purified TGR, DTNB reduction, TNB absorbance 405 nm; active = well fitted inhibition curve with a large enough effect; inconclusive = small, poorly fitted or top-dose-only effect; inactive = no such curve, though single readings can be large or run the other way; note: potency is the fitted concentration of half-maximal effect; % is set by controls: 0 for no effect and ±100 for the full control effect; nearly all actives have a fitted effect of over 60% in size
#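 TGR 20 nM + NADPH 100 uM (dispensed conc.), cpd preinc 15 min RT; start with NADPH (500 uM addition) then DTNB (15 mM addition). Kinetic TNB absorbance, 405 nm filter. Four-parameter Hill fit across titration.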
# Shiga inhibitor: A qHTS for Small Molecule Inhibitors of Shiga Toxin; Vero cells, Shiga toxin protein synthesis inhibition reporter; inhibition, % at 38.7 µM; actives 9.2% (n = 290,000); AID 2315, 2010; in the data active = inhibition mostly above about 28%, no sharp cut-off; inactive = mostly below about 43%; note: 0% is about no effect
# Cycloheximide cs: Cycloheximide Counterscreen for Small Molecule Inhibitors of Shiga Toxin. AID 2314, 2010. actives 12% (n = 300,000). max response, %. cell reporter, cycloheximide protein synthesis inhibition counterscreen; in the data active = max response mostly above about 13%, no sharp cut-off; inactive = mostly below about 14%; note: read at 38.3 µM for the half of the compounds with a filed dose; 0% is about no effect
# FMDV inh: High Throughput Screening for Foot and Mouth Disease Virus Antivirals; FMDV antiviral cell-based qHTS; Potency, µM (doses to about 57.9 µM), for inactives: top-dose activity change, negative = inhibition, actives largely listed as inhibitors; actives 1.2% (n = 410,000); AID 1159524, 2015; calls by dose curve; tested in HEK293T cells; note: read-out not given here; potency is the fitted concentration of half-maximal effect; % is set by controls: 0 for no effect and ±100 for the full control effect; nearly all actives have a fitted effect of over 45% in size
# Active calls of the source: *; u = inconclusive; x = no result shown; + = active, no number. Hits are enriched below; roughly 12% of the tested compounds scored in any of these assays.
SMILES,Sm TGR block,Shiga inhibitor,Cycloheximide cs,FMDV inh
Cc1ccc(C)c(CSc2nnc(C)n3c2cc2sccc23)c1,10%,x,x,3%
CCOC(=O)c1c(C)oc2nc(C)nc(N3CCN(c4cc(Cl)ccc4C)CC3)c12,5%,x,x,u
CC1=C/C(=N\NC(=S)NCCc2ccccc2)CC(C)(C)C1,3%,82*,23*,4%
O=C1c2ccccc2NC(c2cccc([N+](=O)[O-])c2)N1CCc1ccccc1 (centres undefined),-22%,74*,44*,0%
Cc1cccc(S(=O)(=O)Nc2ccc(-c3nc4ccc(C)cc4s3)cc2)c1,1%,74*,83*,39%
CCCCC(=O)Nc1ccc(C(=O)NNC(=O)CCc2ccccc2)cc1,-21%,12,7,x
Cc1ccc(Nc2ncc3c(n2)CC(C)(C)CC3=O)cc1,12%,118*,34*,30%
CCC(C)N(CC(=O)Nc1cccc(C)c1C)C(=O)CCl (centres undefined),20µM*,-2,4,16µM*
CCCCNC(=O)Nc1ccccn1,2%,31,10,5%
CCOc1cccc(/C=N/N2C(C)CCCC2C)c1O (centres undefined),0%,46,30*,46%
O=C1/C(=C\c2cccc([N+](=O)[O-])c2O)SC(=S)N1Cc1ccccc1,-30%,-13,7,u
COc1ccc(-c2noc(-c3ccc(N4CCCC4)c([N+](=O)[O-])c3)n2)cc1,3%,x,x,5%
CCCCCCOc1ccc(N2C(=O)CC(SCCN)C2=O)cc1 (centres undefined),-35%,26,12*,13%
Nc1c(C(=O)Nc2ccc(S(=O)(=O)N3CCCC3)cc2)sc2nc3cc4c(cc3cc12)CCC4,2%,22*,27*,26%
CCCCOc1ccc(C(=O)Nc2ccc(SC(F)F)cc2)cc1OC,-16%,7,-2,-2%
Cn1c(SCCOc2ccccc2Cl)nnc1-c1cccs1,-1%,39*,26*,15%
C=CC[C@@H]1/C=C(\C)C[C@H](C)C[C@H](OC)[C@H]2O[C@@](O)(C(=O)C(=O)N3CCCC[C@H]3C(=O)O[C@H](/C(C)=C/[C@@H]3CC[C@@H](O)[C@H](OC)C3)[C@H](C)[C@@H](O)CC1=O)[C@H](C)C[C@@H]2OC,x,-6,-3,x
CCc1ccc(C2C(C(=O)Nc3ccccc3OC)=C(C)Nc3nc(SCc4ccccc4)nn32)cc1 (centres undefined),2%,x,x,-7%
CCOC(=O)C1=C(O)/C(=C\c2ccc(CNC(=O)C(=O)Nc3ccc(C)c(C)c3)o2)N=C1C,40µM*,-16,-2,x
Cc1cccc(-c2nc3nc(C)cc(NC(C)c4ccccc4)n3n2)c1 (centres undefined),-9%,x,x,-19%
COc1ccc(C(=O)COC(=O)CCCn2c(=O)oc3ccccc32)cc1,4%,-11,1,-18%
CC(C)C1=Nc2cccc3cccc(c23)N1,1%,-26,-2,-21%
CC1CC(=O)Nc2ccccc2N1 (centres undefined),x,x,x,-4%
CN(Cc1cn(C)nc1-c1cccc(Cl)c1)C1CCOCC1,u,-21,-1,67%
Nc1ccccc1-c1nc2ccccc2s1,x,106*,41*,26%
SMILES,Sm TGR block,Shiga inhibitor,Cycloheximide cs,FMDV inh
CCN1CCC2(CCN(C(=O)c3cc(COc4cc(C)ccc4C)on3)C2)C1 (centres undefined),-25%,3,10,-14%
CCOC(=O)c1cccc(NC(=O)c2cc3c(=O)n(Cc4cccnc4)ccc3nc2C)c1,-3%,x,x,-23%
C=CCc1cccc(/C=N/NC(=O)c2ccccc2OC)c1O,13%,135*,30*,44%
CC(C)C[C@H]1COC(c2ccc(Br)cc2)=N1,x,+,39*,x
Cc1ccccc1C(=O)N1CCc2ccccc2C1,6%,43,19*,x
Cc1cc(OCC(=O)Nc2ccc(C(=O)OC3CCCCC3)cc2)cc(C)c1Cl,0%,x,x,-24%
O=c1cccccc1NN=C1CCCCC1,u,80*,35*,10%
COc1ccc(NC(=O)C(NC(=O)C2CCC(C)CC2)C(C)C)cc1 (centres undefined),-4%,x,x,12%
O=C(NNc1nc(-c2ccc(Br)cc2)cs1)c1ccco1,x,81*,31*,50%
CCOc1ccccc1-c1nnc2n1N=C(c1cccc(OC)c1)CS2,x,-10,-6,x
